Only a selection was taken, and hits are over-represented in it overall.
CBFb RUNX1 block: CBF-beta/RUNX1 interaction disruption. Q01196+Q13951. AlphaScreen CBFb-His/RUNX1-biotin binding, biochemical. Potency, µM (highest dose often 59.8 µM), for inactives: at the top dose activity, negative = inhibition, actives largely listed as inhibitors. 230,000 tested, under 10 active. AID 1477; note: % of control where 0% means no effect
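Compounds were screened at multiple concentrations against a preformed CBF-beta(His)/RUNX1(biotin) complex (30 nM of each) for 15 min at room temperature, followed by 90 min with nickel and streptavidin beads and AlphaScreen reading.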
ClpP mod: qHTS Assay for Activators of ClpP. AID 651965, 2013. purified B. subtilis ClpP, FRET peptide cleavage, 20 min. ATP-dependent Clp protease proteolytic subunit (Bacillus subtilis (strain 168)), P80244. 340,000 compounds, 1.9% hits. Potency, µM (doses to about 57.5 µM), inactives show at the highest dose activity change, negative = active; active = well fitted falling curve with a large enough effect; inconclusive = small, poorly fitted or top-dose-only effect; inactive = no such curve, though single readings can be large or run the other way; note: potency is the fitted concentration of half-maximal effect; the source files actives as falling curves though it sought activators and does not explain the sign; nearly all actives have a fitted effect of over 65% in size
Target sequence (P80244 whole entry, looked up): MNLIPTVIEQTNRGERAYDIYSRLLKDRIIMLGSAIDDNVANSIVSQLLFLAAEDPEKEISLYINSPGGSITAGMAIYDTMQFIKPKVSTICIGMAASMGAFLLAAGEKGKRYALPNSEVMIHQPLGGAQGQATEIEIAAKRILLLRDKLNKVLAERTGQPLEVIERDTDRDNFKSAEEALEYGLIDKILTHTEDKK
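FRET quenching reversal measured ClpP activation: 10 microg/mL B. subtilis ClpP at pH 8 with the FRET-FV decapeptide, read at 430 nm after 320 nm excitation. The 20-min minus 0-min signal was scaled between DMSO/no-enzyme wells and ADEP (5.8 microM final).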
Integrin act MD: activates integrin-mediated alleviation for muscular dystrophy; alpha7betagal myoblasts, beta-gal FDG fluorescence, 48 h; Potency, µM (top dose mostly 38.3 µM), for the others: at the highest dose activation, hits mostly activators; 350,000 compounds, 0.064% hits; AID 624291;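 note: potency is the fitted concentration of half-maximal effect; 100% = response of the positive control SU9516; nearly all actives have a fitted effect of over 60% in size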
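alpha7betagal+/- myoblasts (passage 13, 250/well) treated 48 h at 37C with compounds at 1:260 dilution of DMSO stock. Lysed, then beta-galactosidase activity read as FDG fluorescence (ex 480/em 540) after 30 min, with pre-read for autofluorescence.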
GRP78 ERSR act: inducers of ER stress response in human glioma cells; U87-MG GRP78 promoter luciferase reporter, 16 h; 420,000 compounds, 0.02% hits; Potency, µM, inactives show top-dose activation, actives largely listed as activators; AID 602332; note: potency is the fitted concentration of half-maximal effect; series mostly up to about 76 µM; % of control where 0% means no effect; nearly all actives have a fitted effect of over 35% in size
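Stably transfected U87-MG human glioma cells carrying a GRP78-based luminescent sensor were seeded at 1000 cells/well, pin-dosed with compounds and incubated 16 h. Luciferase reagent was then added, and end-point luminescence was read after 10 min at room temperature.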
Apoferritin bind: candidate novel general anesthetic via apoferritin binding; P02791; apoferritin/1-aminoanthracene competitive binding, fluorescence; Potency, µM (doses to about 77.5 µM), for the others: at the highest dose activity change, negative = displacement, usual class: inhibitors; 350,000 compounds, 0.074% hits; AID 485281; note: potency is the fitted concentration of half-maximal effect; % is set by controls: 0 for no effect and ±100 for the full control effect; nearly all actives have a fitted effect of over 20% in size
Target sequence (P02791 2-175 limits assumed): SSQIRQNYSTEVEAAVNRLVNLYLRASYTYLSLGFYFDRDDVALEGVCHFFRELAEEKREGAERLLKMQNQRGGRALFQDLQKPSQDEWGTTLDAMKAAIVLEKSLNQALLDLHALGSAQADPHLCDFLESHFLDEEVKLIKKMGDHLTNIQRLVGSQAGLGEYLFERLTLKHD
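10 uM apoferritin + 50% sat. 1-AMA, PBS; cpd 10 min RT; Ex380/Em535 endpoint; normalized to free probe vs complex; 4-param Hill fit; propofol titration as pos. ctrl.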
N370S GC mod: N370S glucocerebrosidase modulation, Gaucher chaperone candidate; 330,000 compounds, 0.092% hits; Potency, µM (highest dose often 59.4 µM), inactives show at the highest dose activity change, negative = inhibition, most hits filed as inhibitors; N370S GC spleen homogenate, 4MU-glucoside fluorescence; P04062;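 note: potency is the fitted concentration of half-maximal effect; 0% = full enzyme activity and -100% = no enzyme basal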
An asterisk follows results filed as active; ? = inconclusive; . = no result given; [ ] = another dose, or the depositor's remark. Unless noted, calls come from the whole dose curve; as a rule, active = well fitted curve in the direction sought with a large enough effect; inconclusive = small, poorly fitted or top-dose-only effect, or another doubt; inactive = no such curve, though single readings can be large; an effect the other way counts as inactive or inconclusive.

SMILES | CBFb RUNX1 block | ClpP mod | Integrin act MD | GRP78 ERSR act | Apoferritin bind | N370S GC mod
CCc1cc2c3c(c(=O)oc2cc1OC)CCCC3 | 16% | 35µM* | 13% | -3% | -13% | 28%
COc1cc2cc(CN(CCN3CCCC3)C(=O)Nc3ccc(F)cc3)c(=O)[nH]c2cc1OC | -12% | 14µM* | -14% | 1% | -7% | -1%
CCN1CCS/C1=C/C=C/C1=[N+](CC)CCS1 | -4% | -2% | -54% | -5% | -15% | 7.9µM*
COc1ccccc1NC(=O)CSC1=Nc2ccccc2C2=NC(CC(=O)NCc3ccccc3)C(=O)N12 (stereo not drawn) | . | -3% | . | -3% | -3% | .
CC(C)(C)n1nnnc1CN(Cc1ccco1)Cc1cc2cc3c(cc2[nH]c1=O)OCO3 | 5% | 28µM* | -52% | 3% | 42% | -10%
Cc1ccc(C2CC(c3ccccc3)=NN2c2ccccc2)o1 (stereo not drawn) | ? | 25µM* | -4% | 2% | 398% | ?
Cc1ccn2c(NC(=O)C(C)(C)Oc3ccc(Cl)cc3)c(-c3cccs3)nc2c1 | 8% | 32µM* | 2% | -1% | 1% | 23%
COC(=O)c1ccc(C(=O)N2CCc3c(C(=O)NC(C)c4ccco4)c(OC)cc(=O)n3CC2)cc1 (stereo not drawn) | . | . | . | -1% | . | .
Cc1cc(SCC(=O)N2CCCC2=O)nc2c(C)cccc12 | . | 1% | 20% | -2% | . | -4%
O=C(Cc1cccs1)Nc1nnc(Cc2ccccc2)s1 | ? | 1% | -4% | 1% | -14% | -3%
CCN(CC)c1nc2cc(OC)ccc2cc1C#N | ? | 5% | -1% | -1% | -1% | 12%
CCOC(=O)c1cc2oc(C(c3nnnn3C3CCCCC3)N3CCOCC3)cc2[nH]1 (stereo not drawn) | -8% | -6% | 15% | -5% | -6% | 13µM*
Cc1cc(F)ccc1S(=O)(=O)Nc1ccccc1C(=O)Nc1ccccc1-c1nc2ccccc2[nH]1 | 21% | 32µM* | -64% | -1% | -3% | -4%
Nc1nc(F)nc2c1ncn2[C@@H]1O[C@H](COP(=O)(O)O)[C@@H](O)[C@@H]1O | . | . | . | -3% | . | .
COc1ccccc1NC(=O)c1ccc(NC(=O)CN2CCCCC2)cc1 | . | . | 8% | 3% | . | .
Cc1c(O)ccc2c3c(c(=O)oc12)CCC(C)C3 (stereo not drawn) | 0% | 25µM* | 4% | -3% | 88% | ?
O=C(Nc1ccc2c(c1)[nH]c(=O)c1ccccc12)C(F)(F)F | . | 20% | 9% | -2% | . | .
CN(C)c1oc(-c2ccc(COc3ccccc3)o2)nc1C#N | . | 32µM* | . | 0% | 172% | .
Cc1cccc(C(=O)Nc2ccc(NC(=O)Cc3ccc(Cl)cc3)cc2)c1 | 1% | 32µM* | -11% | -1% | -6% | -1%
Cc1cnc(C)c(-c2cc(F)cc3c2OC(CNC(=O)c2cc(Cl)ccc2F)C3)n1 (stereo not drawn) | . | . | . | -3% | . | .
Cc1cc(=O)oc2cc(OC(C)C(=O)NC3CCCC3)ccc12 (stereo not drawn) | . | . | 14% | 10% | 5% | -8%
O=C(CO)NCCCOc1cccc(CN2CCCCC2)c1 | . | . | . | -3% | . | .
O=C(CCc1ccc(O)c(O)c1)N/N=C/c1ccc2c(c1)OCO2 | . | -14% | -36% | 22µM* | -7% | -2%
Cc1nc(-c2ccc(Cl)cc2)sc1C1(C)CC(c2ccccc2Br)=NO1 (stereo not drawn) | . | 25µM* | 7% | -1% | . | .
Cc1ccc(OCC(=O)N(Cc2ccco2)C2CCS(=O)(=O)C2)cc1C (stereo not drawn) | . | -1% | 7% | 0% | -10% | -1%
SMILES | CBFb RUNX1 block | ClpP mod | Integrin act MD | GRP78 ERSR act | Apoferritin bind | N370S GC mod
CCCCn1c(=NC(=O)c2ccc3c(c2)OCO3)c(C#N)cc2c(=O)n3cccc(C)c3nc21 | 2% | 32µM* | -8% | -4% | -18% | 10%
Cc1c(OCC(=O)N(C)C)ccc2c3c(c(=O)oc12)CCCCC3 | 0% | 4% | 37% | 0% | -4% | 8%
COC(=O)c1cccc(C(=O)N2CCc3c(C(=O)OC)c(OCc4ccccn4)cc(=O)n3CC2)c1 | . | . | . | -5% | . | .
O=C(COC(=O)Cc1ccc(Br)cc1)NCC1CCCO1 (stereo not drawn) | . | -3% | 43% | -2% | . | .
O=C1CC(C(F)(F)C(F)(F)C(F)(F)C(F)F)=Nc2ccccc2N1 | 0% | 0% | 1% | -2% | 50µM* | 16%
Cc1cc(C)c2nccc(/C=C/c3ccc(N(C)C)cc3)c2c1 | . | 2% | . | -4% | . | .
CCN(CC(=O)NCc1cccs1)C(=O)c1ccc(S(=O)(=O)N(C)c2ccccc2)cc1 | . | 22µM* | 26% | -3% | . | .
CCOc1ccc(-c2nc(-c3ccc(OC)cc3)no2)cc1OCC | 12% | 32µM* | 0% | -2% | -11% | -11%
CCc1nc(Nc2cccc(O)c2)c2oc3ccccc3c2n1 | . | -11% | 4% | -5% | -11% | -12%
O=C1NC(c2cccc3ccccc23)Nc2ccccc21 (stereo not drawn) | . | ? | -36% | 2% | . | .
CCOc1ccc2nc(NC(=O)CSc3nc(SC)ns3)sc2c1 | -4% | 28µM* | 9% | 2% | -24% | 5%
O=C(O)COc1ccc(-c2nc(-c3ccccc3)c(-c3ccccc3)[nH]2)cc1 | . | . | -8% | -3% | 4% | 1%
O=C(c1cc(-c2cccs2)nc2ccccc12)N1CCN(c2ccccc2)CC1 | -6% | . | -4% | 2% | -10% | -9%
COc1ccccc1CNc1cc(-c2ccccc2)ccc1OC | -9% | 25µM* | 6% | -3% | 40% | 4%
O=C(Nc1ccc2oc(-c3cccc4ccccc34)nc2c1)c1ncn[nH]1 | -6% | 32µM* | -10% | 3% | 2% | 13%
CC(NC(=O)Cn1c(-c2cccs2)cc2cc(F)ccc21)c1ccccc1 (stereo not drawn) | . | 28µM* | . | -4% | 2% | .
CN(C)CC(C)(C)CNC(=O)c1cnn(-c2ncc3c(n2)-c2ccccc2CC3)c1-c1ccco1 | . | . | . | 6% | . | .
C/C(=N\NC(=O)c1c(Cl)c(C)nn1C)c1cccc(NC(=O)COc2ccccc2)c1 | 5% | 145% | 4% | -6% | -24% | 5%
Nc1ncnc2oc(-c3ccoc3)c(-c3ccco3)c12 | . | 4% | . | -5% | . | .
COc1cc(-c2nc(-c3ccccc3)c(-c3cccs3)[nH]2)cc(OC)c1OC | -2% | 32µM* | 4% | -5% | -4% | 6%
CCN(Cc1ccncc1)Cc1ccc2c(c1)CN(C(=O)c1ccccc1)CCO2 | . | . | . | -6% | . | .
NS(=O)(=O)c1ccc(CCNc2nc3c(-c4cccc(F)c4)nnn3c3ccccc23)cc1 | 10% | 22µM* | -17% | 1% | -3% | -17%
COc1cccc(-c2ccc(C#N)c(OC(=O)c3c(Cl)cccc3Cl)n2)c1 | ? | 16µM* | -58% | ? | ? | 9%

Screens from PubChem.
